Assay [1] deals with Cytochrome P450 2D6 (Homo sapiens) (UniProt P10635). Put plainly: qHTS Assay for Inhibitors and Substrates of Cytochrome P450 2D6 (AID 891). Also: nearly all actives have a fitted effect of over 60% in size. Also: potency is read from the fitted curve at half-maximal effect. In outline: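 Luminescent read-out of luciferin formed by 5 nM human CYP2D6 demethylating 30 uM Luciferin-ME EGE (Km level) over 60 min at room temperature after NADPH regeneration addition. Data normalized to full inhibition by 1.43 uM quinidine.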
(qHTS replaces the single test concentration by a dilution series.)

Assay [2] addresses Cytochrome P450 2C19 (Homo sapiens) (UniProt P33261). Put plainly: qHTS Assay for Inhibitors and Substrates of Cytochrome P450 2C19 (AID 899). Also: nearly all actives have a fitted effect of over 60% in size. Also: potency is read from the fitted curve at half-maximal effect. An outline of the steps:
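Human CYP2C19 (5nM) with Luciferin-H EGE at 10uM (its KM) in 50mM KPO4 was preincubated with compound for 10 min at 37C. NADPH regeneration started a 60 min 37C reaction. Luciferin was read by luminescence, normalized to 57uM ketoconazole.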

Another assay has as its system 7G8. The experiment in a line: qHTS profiling for inhibitors of Plasmodium falciparum proliferation (AID 504749). Also: nearly all actives have a fitted effect of over 60% in size. Also: potency is read from the fitted curve at half-maximal effect. The note with it: P. falciparum in erythrocytes, SYBR Green DNA, 72 h; series mostly up to 12.8 µM. An outline of the steps:
(§1)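 Quantitative HTS: compounds pinned into medium, infected erythrocytes added (0.3% parasitemia, 2.5% hematocrit), 72 h culture at 37 C under 5% CO2. Saponin/Triton lysis with SYBR Green I, overnight RT, then fluorescence read.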

For another assay, the system named is AS120. Described as above. The note with it: P. falciparum in erythrocytes, SYBR Green DNA, 72 h; series mostly up to 28.7 µM. An outline of the steps:
as §1

The next assay has as its system CP191. The description is as above. The note with it: P. falciparum in erythrocytes, SYBR Green DNA, 72 h; series mostly up to 28.7 µM. An outline of the steps:
as §1

The next assay relates to CP215. The assay is described as above. The note with it: P. falciparum in erythrocytes, SYBR Green DNA, 72 h; series mostly up to 28.7 µM. An outline of the steps: as §1
Another assay deals with CP260. The assay is described as above. The note with it: P. falciparum in erythrocytes, SYBR Green DNA, 72 h; series mostly up to 28.7 µM. An outline of the steps:
as §1

The next assay concerns CP265. The assay is described as above. The note with it: P. falciparum in erythrocytes, SYBR Green DNA, 72 h; series mostly up to 12.8 µM. In outline: as §1
In a further assay the test system is CP291. Described as above. The note with it: P. falciparum in erythrocytes, SYBR Green DNA, 72 h; series mostly up to 28.7 µM. In outline: as §1
The next assay concerns CP335. The description is as above. The note with it: P. falciparum in erythrocytes, SYBR Green DNA, 72 h; series mostly up to 12.8 µM. An outline of the steps:
as §1

For another assay, the system named is DIV14. The assay is described as above. The note with it: P. falciparum in erythrocytes, SYBR Green DNA, 72 h; series mostly up to 28.7 µM. An outline of the steps: as §1
The next assay relates to DIV17. Described as above. The note with it: P. falciparum in erythrocytes, SYBR Green DNA, 72 h; series mostly up to 28.7 µM. In outline: as §1
The subject of another assay is ICS. Described as above. The note with it: P. falciparum in erythrocytes, SYBR Green DNA, 72 h; series mostly up to 28.7 µM. In outline: as §1
A further assay relates to PAD. The assay is described as above. The note with it: P. falciparum in erythrocytes, SYBR Green DNA, 72 h; series mostly up to 28.7 µM. An outline of the steps: as §1
For a further assay, the system named is SC27B. The assay is described as above. The note with it: P. falciparum in erythrocytes, SYBR Green DNA, 72 h; series mostly up to 28.7 µM. An outline of the steps:
as §1

In the next assay the test system is TAB165. The assay is described as above. The note with it: P. falciparum in erythrocytes, SYBR Green DNA, 72 h; series mostly up to 28.7 µM. An outline of the steps: as §1
For the next assay, the system named is W2. Described as above. The note with it: P. falciparum in erythrocytes, SYBR Green DNA, 72 h; series mostly up to 12.8 µM. An outline of the steps:
as §1

Assay [3] concerns the target Alpha-galactosidase (Coffea arabica) (UniProt Q42656). Put plainly: Counterscreen for Glucocerebrosidase Inhibitors: qHTS Assay for Coffee Bean alpha-Galactosidase at pH 5.9 (AID 998). An outline of the steps: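 In 50 mM citric acid pH 5.9 with 0.005% Tween-20, coffee bean enzyme hydrolyses 80 uM 4-MU alpha-D-galactopyranoside over 20 min at RT. Activity is normalized to controls; AC50 comes from Hill-modelled concentration-response data.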
Background: The purpose of a counterscreen is to sort out artefacts and off-target activity.

Assay [4] concerns the target Cytochrome P450 3A4 (Homo sapiens) (UniProt P08684). Put plainly: qHTS Assay for Inhibitors and Substrates of Cytochrome P450 3A4 (AID 884). Also: potency is read from the fitted curve at half-maximal effect; nearly all actives have a fitted effect of over 50% in size. In outline: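 Luminescent readout of luciferin produced by CYP3A4 (20 nM) dealkylation of Luciferin-PPXE, 25 uM (its KM). NADPH-driven reaction ran 60 min at RT after 10 min compound preincubation; data scaled to 57 uM ketoconazole as 100% inhibition.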

“And” between values parts separate entries of the source, which are not always exact repeats. Identical values can stand only once. Unmarked numbers belong to inactive results. Results filed as inconclusive are left out. The source made the active and inactive calls. Calls follow the shape of the dose curve; as a rule, active = well fitted curve in the direction sought with a large enough effect; inconclusive = small, poorly fitted or top-dose-only effect, or another doubt; inactive = no such curve, though single readings can be large; an effect the other way counts as inactive or inconclusive.

Cytochrome P450 2C19 (Homo sapiens), sequence (P33261 whole entry, looked up): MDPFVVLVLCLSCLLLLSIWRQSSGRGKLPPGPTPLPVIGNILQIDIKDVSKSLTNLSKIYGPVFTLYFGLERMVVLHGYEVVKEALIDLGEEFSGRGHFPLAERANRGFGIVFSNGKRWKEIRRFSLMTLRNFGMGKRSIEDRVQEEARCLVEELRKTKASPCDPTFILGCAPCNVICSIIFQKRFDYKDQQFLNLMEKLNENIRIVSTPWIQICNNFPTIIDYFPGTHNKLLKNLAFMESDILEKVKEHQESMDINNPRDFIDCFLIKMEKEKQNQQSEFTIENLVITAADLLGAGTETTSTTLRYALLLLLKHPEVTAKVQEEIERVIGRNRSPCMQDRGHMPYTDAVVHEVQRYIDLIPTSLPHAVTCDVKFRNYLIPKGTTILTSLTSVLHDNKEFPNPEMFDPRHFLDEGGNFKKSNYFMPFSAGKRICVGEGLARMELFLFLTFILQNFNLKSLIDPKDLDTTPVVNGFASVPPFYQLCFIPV
Alpha-galactosidase (Coffea arabica), sequence (Q42656 whole entry, looked up): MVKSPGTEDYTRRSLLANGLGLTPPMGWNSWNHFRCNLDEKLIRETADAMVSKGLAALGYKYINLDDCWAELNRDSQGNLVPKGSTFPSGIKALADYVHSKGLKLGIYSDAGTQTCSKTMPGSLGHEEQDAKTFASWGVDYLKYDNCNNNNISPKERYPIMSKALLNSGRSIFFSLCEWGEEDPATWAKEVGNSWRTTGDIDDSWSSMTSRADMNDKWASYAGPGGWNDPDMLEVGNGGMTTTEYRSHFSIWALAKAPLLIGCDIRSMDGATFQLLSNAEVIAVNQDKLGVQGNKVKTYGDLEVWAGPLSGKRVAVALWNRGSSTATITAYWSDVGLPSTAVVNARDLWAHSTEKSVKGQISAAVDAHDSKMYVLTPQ
Cytochrome P450 2D6 (Homo sapiens), sequence (P10635 whole entry, looked up): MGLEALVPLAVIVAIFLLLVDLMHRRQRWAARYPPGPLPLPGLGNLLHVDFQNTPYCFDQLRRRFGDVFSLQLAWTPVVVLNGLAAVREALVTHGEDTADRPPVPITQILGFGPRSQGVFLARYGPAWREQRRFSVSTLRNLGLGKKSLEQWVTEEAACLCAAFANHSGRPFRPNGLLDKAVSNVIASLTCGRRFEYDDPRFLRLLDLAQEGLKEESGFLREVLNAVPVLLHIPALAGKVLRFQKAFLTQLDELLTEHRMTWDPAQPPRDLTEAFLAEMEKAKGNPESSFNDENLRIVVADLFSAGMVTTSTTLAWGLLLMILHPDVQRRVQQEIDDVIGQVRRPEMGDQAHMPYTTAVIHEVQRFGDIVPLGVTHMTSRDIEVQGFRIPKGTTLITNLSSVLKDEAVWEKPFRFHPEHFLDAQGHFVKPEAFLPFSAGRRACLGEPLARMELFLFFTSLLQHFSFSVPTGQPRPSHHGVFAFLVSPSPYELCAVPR
Cytochrome P450 3A4 (Homo sapiens), sequence (P08684 whole entry, looked up): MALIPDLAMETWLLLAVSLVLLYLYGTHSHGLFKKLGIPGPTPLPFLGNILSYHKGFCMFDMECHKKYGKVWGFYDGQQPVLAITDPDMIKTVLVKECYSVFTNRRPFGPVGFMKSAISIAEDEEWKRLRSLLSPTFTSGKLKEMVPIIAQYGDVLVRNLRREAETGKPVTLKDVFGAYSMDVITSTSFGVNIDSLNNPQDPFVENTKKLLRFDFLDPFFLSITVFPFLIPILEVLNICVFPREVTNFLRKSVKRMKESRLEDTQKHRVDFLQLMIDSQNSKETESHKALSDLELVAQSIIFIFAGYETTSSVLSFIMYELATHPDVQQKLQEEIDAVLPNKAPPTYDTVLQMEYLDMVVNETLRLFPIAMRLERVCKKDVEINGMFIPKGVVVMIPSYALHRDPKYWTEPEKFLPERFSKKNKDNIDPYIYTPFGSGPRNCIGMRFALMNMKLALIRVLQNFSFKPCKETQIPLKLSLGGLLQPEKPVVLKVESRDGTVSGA

For `CNC[C@H](O)c1ccc(O)cc1`, the Potency entry (in assay [1]; in assay [2]; with 7G8; with AS120; with CP191; in the assay on CP215) was “inactive” each time. Also, the Potency entry with CP260, in the assay on CP265, in the assay on CP291, with CP335, with DIV14 and in the assay on DIV17 was “inactive” throughout. The Potency entry in the assay on ICS, in the assay with PAD, with SC27B, with TAB165 and with W2 was “inactive” in each case.
For `C[N+]1(C)[C@@H]2CC[C@H]1CC(OC(=O)[C@@H](CO)c1ccccc1)C2` (some centres undefined), in assay [3], the result was inactive. Further, the Potency entry with 7G8, in the assay on AS120, in the assay with CP191, in the assay on CP215, in the assay on CP260 and in the assay on CP265 was “inactive” throughout. For the same compound, the Potency result in the assay with CP291, in the assay on CP335, in the assay with DIV14, in the assay on DIV17, with ICS and in the assay with PAD was “inactive” throughout. For the same compound, the Potency result in the assay with SC27B, with TAB165 and in the assay on W2 was “inactive” each time.
On to `COc1cc2c(cc1OC)[C@H](C)NCC2`, for which the Potency result in [1] and in assay [2] was “inactive” throughout.
Take `C=C[C@H]1CN2CC[C@@H]1C[C@H]2[C@@H](O)c1ccnc2ccccc12`: the Potency in [1] was 3.16 µM (active) and 501 nM (active).
For the compound `CCN1C[C@]2(C)CC[C@H](OC)[C@@]34[C@@H]2[C@H](OC(C)=O)[C@]2(OCO[C@@]25C[C@@H](OC)[C@@H]2C[C@@]3(O)[C@H]5[C@@H]2OC)[C@H]14`, the Potency result in assay [2] is “inactive”.
Regarding `NCC[C@H](O)C(=O)N[C@H]1C[C@@H](N)[C@@H](O[C@H]2O[C@@H](CN)[C@@H](O)[C@@H](O)[C@@H]2N)[C@@H](O[C@H]2O[C@@H](CO)[C@@H](O)[C@@H]2O)[C@@H]1O`, the Potency entry in the assay on 7G8, in the assay on AS120, in the assay on CP191, in the assay on CP215, in the assay with CP260 and in the assay on CP265 was “inactive” in each case. Moreover, the Potency entry in the assay on CP291, in the assay on CP335, with DIV14, in the assay on DIV17, in the assay on ICS and in the assay with PAD was “inactive” in each case. For the same compound, the Potency result in the assay with SC27B, in the assay on TAB165 and in the assay with W2 was “inactive” throughout.
In the case of `CC(=O)OCC(=O)[C@@H]1CC[C@H]2[C@H]3CC[C@H]4C[C@@H](O)CC[C@]4(C)[C@@H]3C(=O)C[C@@]12C`, the Potency result in the assay with 7G8, with AS120, in the assay on CP191, with CP215, in the assay on CP265 and in the assay on CP291 was “inactive” in each case. Besides, the Potency result with CP335, with DIV14, with DIV17, in the assay on ICS, in the assay on PAD and in the assay on SC27B was “inactive” each time. Besides, the Potency entry in the assay on TAB165 and with W2 was “inactive” throughout.
For the compound `CC[N@+]1(C)CCC[C@@H](OC(=O)C(O)(c2ccccc2)c2ccccc2)C1`, the Potency in assay [1] was 5.01 µM (active).
Consider `CC[C@]1(c2cccc(O)c2)CCCCN(C)C1`, for which the Potency entry with 7G8, in the assay on CP191, with CP260 and with ICS was “inactive” throughout. In addition, the Potency in the assay with W2 is 3.22 µM (active).
For the compound `CC(C)C[C@H]1C(=O)N2CCC[C@@H]2[C@@]2(O)O[C@](NC(=O)[C@@H]3C=C4c5cccc6[nH]cc(c56)C[C@@H]4N(C)C3)(C(C)C)C(=O)N12`, the Potency in [4] was 2 µM (active).
As for `CN1CC[C@]2(C)c3cc(O)ccc3N(C)[C@@H]12`, the Potency in assay [1] is 25.1 µM (active); in [2], 12.6 µM (active). Moreover, the result in [3] was inactive.
For the compound `COc1ccc(C[C@H]2c3cc(OC)c(OC)cc3CCN2C)cc1OC`, the Potency entry in [2] is “inactive”.
With `C[N+]1([O-])[C@@H]2CC[C@H]1CC(OC(=O)[C@@H](CO)c1ccccc1)C2` (some centres undefined), the Potency result in the assay with 7G8, with AS120, in the assay with CP191, in the assay on CP215, in the assay on CP260 and in the assay on CP265 was “inactive” in each case. In addition, the Potency result in the assay with CP291, with CP335, with DIV14, in the assay with DIV17, with ICS and in the assay with PAD was “inactive” each time. In addition, the Potency entry in the assay on SC27B, in the assay on TAB165 and in the assay with W2 was “inactive” throughout.
In the case of `CN1CCc2cc3c(cc2[C@@H]1O)OCO3`, the Potency in assay [1] is 7.94 µM (active).
Turning to `CO[C@@H](C)[C@](O)(C(=O)OCC1=CCN2CC[C@@H](O)[C@H]12)C(C)C`, the Potency result in [2] is “inactive”.
For the compound `COc1cc2c(cc1O)[C@H]1Cc3ccc(OC)c(O)c3CN1CC2`, the Potency in [1] was 0.0316 µM (active).
Take `N[C@H]1C[C@H]1c1ccccc1`: the Potency result in the assay on 7G8, in the assay with AS120, in the assay on CP191, in the assay on CP215, with CP265 and with CP291 was “inactive” each time. Besides, the Potency result with CP335, with DIV14, with DIV17, in the assay on ICS, in the assay with PAD and in the assay on SC27B was “inactive” in each case. Also, the Potency result with TAB165 and in the assay on W2 was “inactive” each time.

The record behind these values is PubChem BioAssay (NCATS).
